Reference: PubChem BioAssay AID651704 (Broad Institute, 2012)
About 1,600 (0.46%) of roughly 350,000 compounds were called active.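 The calls were made as follows: active = every replicate reaching a set inhibition limit, whatever the replicate mean (cut at about 25% in these data); inconclusive = mean inhibition reaches that limit but some replicates miss it; inactive = the rest.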 Only a selection was taken, and actives are over-represented in it overall.

Biological target: Protein AF-9 (Homo sapiens) (UniProt P42568)
Sequence (P42568 whole entry, looked up): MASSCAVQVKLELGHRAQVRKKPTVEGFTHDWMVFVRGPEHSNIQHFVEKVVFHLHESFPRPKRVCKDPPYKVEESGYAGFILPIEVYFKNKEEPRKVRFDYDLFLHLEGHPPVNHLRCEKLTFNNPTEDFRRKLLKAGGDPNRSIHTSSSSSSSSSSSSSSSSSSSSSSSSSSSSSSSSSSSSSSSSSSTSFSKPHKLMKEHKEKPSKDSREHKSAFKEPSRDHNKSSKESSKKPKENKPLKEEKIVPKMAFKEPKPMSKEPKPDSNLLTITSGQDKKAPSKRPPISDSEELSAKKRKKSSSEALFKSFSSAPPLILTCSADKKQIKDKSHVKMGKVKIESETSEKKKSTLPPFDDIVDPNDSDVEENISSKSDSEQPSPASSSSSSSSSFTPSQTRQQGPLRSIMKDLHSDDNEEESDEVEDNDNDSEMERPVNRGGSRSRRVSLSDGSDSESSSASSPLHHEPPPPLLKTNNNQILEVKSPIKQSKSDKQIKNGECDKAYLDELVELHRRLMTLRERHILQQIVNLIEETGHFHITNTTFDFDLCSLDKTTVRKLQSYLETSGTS
Experiment: MLL-AF4/AF9 protein interaction blockers – biochemical, AlphaScreen, biotin-AF4 peptide, FLAG-AF9, single point, primary screen (AID 651704);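 also: 0% = plate neutral control median and 100% = total signal loss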
Conditions: biotin-AF4 peptide binding to FLAG-AF9, at 10 µM, stronger effect = higher value

Compound | inhibition
CN(C)C(CNC(=O)c1ccc(OCc2cn3ccccc3n2)cc1)c1ccco1 (stereo not drawn) | 0.31% (inactive)
O=C(c1ccccn1)N1CC2(C1)[C@@H](c1ccccc1)[C@@H](CO)N2C(=O)C1CCC1 | 0.755% (inactive)
Cc1ccccc1C(=O)Nc1ccc(N2CCCCCC2)cc1 | 27.9% (active)
C[C@H](CO)N1C[C@H](C)[C@@H](CN(C)Cc2ccc3c(c2)OCO3)OCCCC[C@H](C)Oc2ccc(NC(=O)Nc3ccc(C(F)(F)F)cc3)cc2C1=O | 4.81% (inactive)
C[C@@H]1CN([C@H](C)CO)C(=O)Cc2cc(N(C)C)ccc2O[C@@H]1CN(C)Cc1ccccc1 | 3.48% (inactive)
C[C@H](CO)N1C[C@H](C)[C@H](CN(C)Cc2ccc3c(c2)OCO3)OCCCC[C@H](C)Oc2ccc(NC(=O)c3ccccc3)cc2C1=O | 4.39% (inactive)
O=C(CN1CCOCC1)N1CCCCN2[C@H](C1)[C@H](c1ccc(-c3ccccc3F)cc1)[C@@H]2CO | -4.58% (inactive)
O=C(C[C@@H]1CC[C@H](NC(=O)c2ccncc2)[C@@H](CO)O1)Nc1ccc(-c2ccccc2)cc1 | -2.25% (inactive)
CC(=O)Nc1cc(-c2ccc(N3CCN(C)CC3)cc2)cn2c(-c3cccc(C(=O)N(C)C)c3)cnc12 | 9.58% (inactive)
CC1CCN(C(=O)c2ccc3c(c2)NC(=O)CN3)CC1 | 4.92% (inactive)
O=C(NCc1ccccc1)C1CCCN(c2nc3ccsc3c(=O)s2)C1 (stereo not drawn) | -3.41% (inactive)
COc1ccccc1S(=O)(=O)N(C)C[C@@H]1Oc2cc(C#CCC3CCCC3)ccc2S(=O)(=O)N([C@H](C)CO)C[C@H]1C | 2.17% (inactive)
CO[C@H]1CN(C)C(=O)c2ccc(NC(=O)C3CC3)cc2OC[C@@H](C)N(Cc2ccc(F)cc2)C[C@@H]1C | 2.37% (inactive)
Cc1ccc(S(=O)(=O)N2C[C@H](O)COC[C@@H]3O[C@@H](CC(=O)NCC4CCCCC4)CC[C@H]32)cc1 | 27% (active)
O=C(CNC(=O)OCc1ccccc1)NC1CCCCNC1=O (stereo not drawn) | 48% (active)
C[C@@H]1CCCCO[C@H](CN(C)C(=O)Nc2ccc3c(c2)OCO3)[C@@H](C)CN([C@@H](C)CO)C(=O)c2cc(NC(=O)CCC(F)(F)F)ccc2O1 | 7.93% (inactive)
Cc1c(C)n(Cc2ccc(Cl)cc2)c2ccc(C(=O)NCCCN3CCOCC3)cc12 | 26.6% (active)
COc1ccc2[nH]c3c(C)c4cc[n+](C)cc4c(C)c3c2c1 | 57.7% (active)
COC(=O)c1cc(S(=O)(=O)NCC2CCN(Cc3ccc(Cl)cc3)CC2)cn1C | 5.58% (inactive)
O=C(NCCCN1CCOCC1)c1ccc([N+](=O)[O-])cc1[N+](=O)[O-] | -2.14% (inactive)
Cn1cnc(S(=O)(=O)N2C[C@H](O)COC[C@@H]3O[C@H](CC(=O)NC4CCCC4)CC[C@H]32)c1 | -0.241% (inactive)
C[C@H](CO)N1C[C@H](C)[C@H](CN(C)CC2CCCCC2)OCCCC[C@H](C)Oc2ccc(NC(=O)c3ccncc3)cc2C1=O | -4.16% (inactive)

Compound | inhibition
CC(C)CC#Cc1ccc2c(c1)O[C@@H](CN(C)C(=O)Nc1ccccc1F)[C@@H](C)CN([C@@H](C)CO)S2(=O)=O | 1.25% (inactive)
CN(C)CC(=O)N1[C@H](C#N)[C@H](c2ccccc2-c2cccc(C(=O)N(C)C)c2)[C@@H]1CO | -2.16% (inactive)
CCCNC(=O)C[C@H]1C[C@H]2c3cc(NC(=O)NC4CCCCC4)ccc3O[C@H]2[C@H](CO)O1 | 5.96% (inactive)
C[C@@H]1CN([C@@H](C)CO)C(=O)CCCn2cc(nn2)CO[C@H]1CN(C)Cc1ccc(C(=O)O)cc1 | -0.624% (inactive)
Cc1cc(Nc2ccc(N3CCOCC3)cc2)c2cccc(C)c2n1 | 7.78% (inactive)
CCCNC(=O)N1CC2(CCN(C(=O)C3CC3)CC2)c2c([nH]c3cc(OC)ccc23)[C@H]1CO | -0.242% (inactive)
CCOC(=O)c1ccc(NC(=O)C2CC(=O)N(c3ccc4c(c3)OCCO4)C2)cc1 (stereo not drawn) | -0.164% (inactive)
CO[C@@H]1CN(C)C(=O)c2cc(NS(=O)(=O)c3ccccc3C)ccc2OC[C@@H](C)N(S(C)(=O)=O)C[C@@H]1C | -4% (inactive)
CO[C@@H]1CC[C@@H]2CCOc3ccc(C#N)cc3C(=O)N(C)C[C@@H](C)C(=O)N(C)C[C@@H]1O2 | 3.45% (inactive)
CCCNC(=O)N1C[C@H](C)[C@@H](OC)CN(C)C(=O)c2ccc(NC(=O)CC)cc2OC[C@@H]1C | -2.2% (inactive)
C[C@@H]1CN([C@@H](C)CO)C(=O)c2cc(-c3cccnc3)cnc2O[C@@H]1CN(C)C(=O)C1CC1 | -2.51% (inactive)
CC(C)NC(=O)N(C)C[C@H]1OCCCC[C@H](C)Oc2ccc(NS(=O)(=O)c3ccc(Cl)cc3)cc2C(=O)N([C@@H](C)CO)C[C@H]1C | -0.682% (inactive)
Cc1cccc(C)c1NC(=O)CNC(=O)c1ccc2c(c1)OCCO2 | -2.49% (inactive)
CC(C)CC(CO)N1CCN(C(=O)c2ccc(Cl)cc2Cl)CCC1=O (stereo not drawn) | 38.9% (active)
COc1ccc(-c2ccc3[nH]c4c(c3c2)CCN2C[C@H]3[C@H](C)ON(C)[C@H]3C[C@@H]42)cc1 | 27.4% (active)
O=[N+]([O-])c1ccccc1Nc1ccc(O)cc1 | 28.1% (active)
O=C(C[C@H]1CC[C@H]2[C@@H](COC[C@H](O)CN2C(=O)Nc2ccc(Cl)cc2)O1)NCC1CC1 | 2.2% (inactive)
O=C(O)C[C@@H]1CC[C@H](NC(=O)CCN2CCCCC2)[C@H](CO)O1 | -0.492% (inactive)
C[C@@H]1CN([C@@H](C)CO)C(=O)c2c(c3ccccc3n2C)-c2ccccc2CO[C@@H]1CN(C)Cc1ccc2c(c1)OCCN2C | 30.8% (active)
NC(=O)CSc1nnc(NC(=O)c2ccc3ccccc3c2)s1 | -1.88% (inactive)
COc1ccc(S(=O)(=O)Nc2ccc3c(c2)CC(=O)N([C@@H](C)CO)C[C@@H](C)[C@@H](CN(C)Cc2ccc(C(=O)Nc4ccccc4N)cc2)O3)cc1 | -0.302% (inactive)
